Source: PubChem BioAssay
A selection: hits, their analogues and other compounds. The true share with any hit is near 2.8%.
rCAG RNA binder – binders of r(CAG) RNA repeats, primary screen, biochemical, fluorescence; r(CAG) RNA repeat, TO-PRO-1 dye displacement fluorescence; inhibition, % at 3 µM; actives 1.3% (n = 370,000); AID 651821, 2012;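 active = inhibition above the plate cutoff, the mean of all test compounds on that plate plus 3 SD, cut at about 35% in these data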;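 also: 0% = DMSO alone and 100% = 100 µM mitoxantrone as full dye displacement; higher means more dye released from RNA so lower well fluorescence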
MsrA inhibitor – bovine MsrA enzyme inhibitors, primary screen, biochemical, absorbance, HTS. Methionine sulfoxide reductase A (Bos taurus). purified bovine MsrA, absorbance read-out. inhibition, % at 15.5 µM. actives 0.75% (n = 360,000). AID 651718, 2012; in the data active = inhibition above about 4.5%;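 also: 0% = vehicle wells with enzyme and 100% = reference inhibitor wells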
MsrA act – bovine MsrA enzyme activators, primary screen, biochemical, absorbance, HTS; actives 0.3% (n = 360,000); activation, % at 10.6 µM; Methionine sulfoxide reductase A (Bos taurus); purified bovine MsrA, absorbance read-out; in the data active = activation above about 7.5%;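 also: 0% = vehicle and 100% = reference activator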
HGIII-sPLA2 inh – human group III sPLA2 inhibitors, primary screen, biochemical, QFRET, BODIPY PC-A2 liposome substrate; Group 3 secretory phospholipase A2 (Homo sapiens), Q9NZ20; actives 0.56% (n = 370,000); inhibition, % at 12.2 µM; QFRET BODIPY PC-A2 liposome hydrolysis, fluorescence;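 active = inhibition above mean plus 3 SD of compounds lying within the high and low control bounds, cut at about 19% in these data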;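 also: 0% = median of test compound wells and 100% = no enzyme DMSO wells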
Target sequence (Q9NZ20 whole entry, looked up): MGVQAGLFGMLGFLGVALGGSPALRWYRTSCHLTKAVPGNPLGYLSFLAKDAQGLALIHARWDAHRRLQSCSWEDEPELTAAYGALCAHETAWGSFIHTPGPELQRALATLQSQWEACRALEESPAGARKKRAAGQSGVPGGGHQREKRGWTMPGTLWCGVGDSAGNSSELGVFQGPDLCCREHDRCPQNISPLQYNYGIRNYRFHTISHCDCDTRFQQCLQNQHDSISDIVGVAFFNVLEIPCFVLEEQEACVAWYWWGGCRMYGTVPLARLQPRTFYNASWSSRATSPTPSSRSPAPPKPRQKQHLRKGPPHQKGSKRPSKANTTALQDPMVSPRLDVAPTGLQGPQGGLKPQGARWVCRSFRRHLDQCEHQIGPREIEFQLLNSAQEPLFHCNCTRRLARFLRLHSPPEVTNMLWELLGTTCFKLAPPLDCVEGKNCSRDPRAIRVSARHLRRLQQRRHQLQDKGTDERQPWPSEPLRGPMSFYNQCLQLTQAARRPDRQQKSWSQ
rCAG bind conf – small molecules binding CAG repeat RNA – biochemical, fluorescence, confirmation; AID 652065, 2013; inhibition, % at 3 µM; r(CAG) RNA repeat, TO-PRO-1 dye displacement fluorescence; shares compounds with rCAG RNA binder; actives 70% (n = 4,300);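 active = inhibition above a per-plate cutoff, the mean inhibition of sample wells plus 3 SD, cut at about 35% in these data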;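 also: loss of TO-PRO-1 fluorescence as compound displaces dye from 1x1 AA loop RNA; 0% = DMSO only wells and 100% = 100 µM mitoxantrone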
DNA CAG counter – displacement of TO-PRO-1 from CAG DNA duplex, counter-screen for rCAG RNA repeat binder project, biochemical, fluorescence, TO-PRO-1 dye, d(CAG) DNA oligo; shares compounds with rCAG RNA binder; d(CAG) DNA oligo TO-PRO-1 dye displacement; inhibition, % at 3 µM; actives 94% (n = 4,300);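 active = inhibition above its plate's cutoff, the mean test-well inhibition plus 3 SD, cut at about 4.8% in these data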;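 also: 0% = DNA dye mix with DMSO and 100% = 100 µM mitoxantrone; hits displace the dye from DNA and so lower well fluorescence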
* = called active by the depositor; . = not tested or not shown.

SMILES	rCAG RNA binder	MsrA inhibitor	MsrA act	HGIII-sPLA2 inh	rCAG bind conf	DNA CAG counter
O=C(O)CCCN1C(=O)/C(=C/c2cn(-c3ccccc3)nc2-c2cccs2)SC1=S	64*	1	0	0	82*	44*
Cc1ccc(-c2nc3ccccc3n2C)o1	0	-1	-1	5	.	.
COc1ccc(N(Cc2ccccc2)S(=O)(=O)c2cc(C(=O)O)ccc2Cl)cc1	53*	-1	-2	-32	42*	8.9*
Cc1ccc(Br)cc1S(=O)(=O)Nc1cccnc1	0	-1	-12	-6	.	.
Cc1ccc(/C=N/Nc2cccc(C(=O)O)c2)s1	36*	4	-2	-20	19	4.8*
O=C(C1=C(O)C(=O)N(CCCn2ccnc2)C1c1ccccc1)c1ccco1 (configuration not stated)	.	.	-8	.	.	.
CC1(C(=O)NCc2ccc(Cl)cc2)CCN1C(=O)Cc1cccc2ccccc12 (configuration not stated)	0	0	-3	-6	.	.
Cc1[nH]c2ccccc2c1-c1csc(N)n1	18	0	-7	2	.	.
Cc1ccc(NC(=O)c2cc(=O)[nH]c3ccc(S(=O)(=O)N4CCOCC4)cc23)cc1	5	0	-2	-10	.	.
C=CCNc1cnn(-c2ccc(C)cc2)c(=O)c1Sc1ccc(C)cc1	-7	0	-2	-4	.	.
Cn1c(SCC(=O)Nc2cccc3ccccc23)nc(O)cc1=O	41*	1	-1	-15	10	4
CC(C)CSC1=NSC2=NC(=O)/C(=C\c3ccccc3)C(=N)N12	76*	0	-3	-19	39*	9.9*
CCCCOC(=O)Nc1ccc(S(=O)(=O)Nc2ccc([N+](=O)[O-])cc2)cc1	51*	0	-3	-49	33	9.9*
CCCCNC(=O)c1ccc2nc(-c3ccco3)c(-c3ccco3)nc2c1	62*	1	-5	7	20	5.8*
COc1cc(/C=N\NC(=O)CNC(=O)C2COc3ccccc3O2)ccc1O (configuration not stated)	2	0	-7	4	.	.
CCOC(=O)CSc1nc2c(sc(=S)n2-c2ccc(CC)cc2)c(=O)[nH]1	60*	3	0	-32	65*	26*
O=C(Nc1ccccc1O)c1c(O)c2c([nH]c1=O)CCCC2	44*	1	-2	-2	40*	27*
COc1ccccc1NC(=O)c1cc2cc(Br)ccc2cc1O	71*	0	-4	-58	49*	25*
O=C1COc2ccc(S(=O)(=O)NCCc3ccccc3)cc2N1	0	-1	-11	-11	.	.
O=C(O)CCCC(=O)Nc1nncs1	0	-1	-7	-1	.	.
O=C(CSc1nc2ccccc2n1Cc1ccc(Cl)cc1)N/N=C/c1ccccc1C(=O)O	53*	1	-2	-11	56*	18*
CCOc1ccccc1-n1c(SCC(=O)Nc2ccccc2C(=O)O)nc2ccccc2c1=O	35*	0	-5	-7	30	7.8*
